Results taken from ChEMBL document CHEMBL1157539, “Thousands of chemical starting points for antimalarial lead identification” (Nature, 2010).

Columns and labels:
Assay type in all cases: functional
Plasmodium falciparum [1] = experiment: GSK_TCMDC: Inhibition of Plasmodium falciparum 3D7 in whole red blood cells, using parasite LDH activity as an index of growth. Test compounds present at 2uM
Plasmodium falciparum [2] = experiment: GSK_TCMDC: Inhibition of Plasmodium falciparum Dd2 in whole red blood cells, using parasite LDH activity as an index of growth. Test compounds present at 2uM
HepG2 = experiment: GSK_TCMDC: Percent inhibition of human HepG2 cell line. Test compounds present at 10uM.

Compound	Inhibition (Plasmodium falciparum [1]) [%]	Inhibition (Plasmodium falciparum [2]) [%]	Inhibition (HepG2) [%]
O=C(Nc1ccc(Br)cc1)N(CCN1CCOCC1)CC(O)COc1ccc(Cl)c(F)c1.O=C(O)C(F)(F)F (stereo not drawn)	98	30	3
Cc1ccc(/C=C/C(=O)NCCCCCN2CCCN(C(=O)Nc3ccc(Cl)c(Cl)c3)CC2)cc1	95	1	24
CC(=O)N[C@@H]1c2cc(C(C)=O)ccc2OC(C)(C)[C@@H]1O	97	3	15
COc1ccc2nccc(N3CCN(CCNCc4ccc5c(n4)NC(=O)CO5)CC3)c2c1.Cl	92	5	18
COc1cccc(CNC(=O)c2cc(CNCc3ccccc3)ccc2-c2cccc(CNCc3ccc(-c4ccccc4)cc3)c2)c1.O=C(O)C(F)(F)F	95	15	22
N#Cc1cccc(Nc2nccc(Nc3ccc(Oc4ccccc4)cc3)n2)c1	94	17	12
CC(C)n1ncc2c(C(=O)N3CCCCCC3)cc(-c3ccccc3)nc21	97	42	0
Cc1cc(N2CCC(N(C)C)C2)nc(Nc2ccc(Cl)cc2)n1 (stereo not drawn)	99	17	11
Cc1noc(NC(=O)c2sc3ccccc3c2O)c1C	90	50	0
COc1ccc2nccc([C@@H](O)CN3CCC(NCc4ccc5nnsc5c4)CC3)c2c1.O=C(O)C(=O)O	99	0	16
CCCC(C)Nc1nc(C)cc(N[C@@H](Cc2ccccc2)C(=O)NCc2cccc(F)c2)n1.O=C(O)C(F)(F)F (stereo partly drawn)	100	75	9
